Assays:
Type in all cases: functional
[1] = test system: Plasmodium falciparum; test: GSK_TCMDC: Inhibition of Plasmodium falciparum 3D7 in whole red blood cells, using parasite LDH activity as an index of growth. Test compounds present at 2uM
[2] = test system: Plasmodium falciparum; test: GSK_TCMDC: Inhibition of Plasmodium falciparum Dd2 in whole red blood cells, using parasite LDH activity as an index of growth. Test compounds present at 2uM
[3] = test system: HepG2; test: GSK_TCMDC: Percent inhibition of human HepG2 cell line. Test compounds present at 10uM.

Structure (SMILES) | Inhibition [1] | Inhibition [2] | Inhibition [3]
CCc1ccc(S(=O)(=O)Nc2ccc(CCN3CCC(N4CCCCC4)CC3)cc2)cc1 | 100% | 13% | 35%
COc1cc(F)c2ncc(Cl)c(CCN3CCC(NCc4ccc5c(c4)NC(=O)CS5)CC3)c2c1.Cl | 100% | 85% | 27%
Oc1c(C(Nc2nc3ccccc3s2)c2ccccc2)ccc2cccnc12 (stereo not drawn) | 95% | 83% | 45%
Cn1ccnc1CCC(=O)Nc1ccc(Cl)cc1C(=O)Nc1ccc(Cl)cc1 | 92% | 3% | 28%
Cl.O=C1CSc2ccc(CNC3CCN(CCc4c(Cl)cnc5ccc(F)cc45)CC3)nc2N1 | 98% | 52% | 21%
Cl.N=C(N)NCCCN(Cc1ccccc1)c1ccccc1 | 100% | 97% | 0%
CN1C(=O)C(=NN=C(S)N2CCOCC2)c2ccccc21 | 95% | 54% | 57%
CS(=O)(=O)N1CC2(CCN(CCC(NC(=O)NCc3ccccc3Cl)c3ccc(Cl)c(Cl)c3)CC2)c2ccccc21 (stereo not drawn) | 85% | 98% | 12%
Cc1cc(-c2cccc(CNC3CCCC3)c2)ccc1S(=O)(=O)NCCN1CCCC1.O=C(O)C(F)(F)F | 81% | 7% | 38%
CC(C)(C)c1ccc(S(=O)(=O)Nc2ccccc2N2CCOCC2)cc1 | 90% | 60% | 11%
CCNc1cc(C)nc(Nc2ccc(NS(=O)(=O)c3ccccc3)cc2)n1 | 100% | 54% | 41%
